Assay [1] can be described thus: A CellTox Green Cytotoxicity Assay to monitor cytotoxicity in HEK293 cells - 40 hour (AID 1224871). Note: nearly all actives have a fitted effect of over 45% in size. A digest of the protocol:
(§1)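 Read-out: fluorescence of a cell-impermeant cyanine dye staining DNA of dead cells, proportional to cytotoxicity. HEK293, 600 cells/well with reagent, compound (23 nL DMSO) added after 5 h; reads at 0, 8, 16, 24, 32, 40 h.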

Assay [2] in a line: qHTS RealTime-Glo MT Cell Viability Assay in HEK293 cells - 16 hour (AID 1224872). For activity change, negative = cytotoxicity: top concentration of the series differs between compounds. Note: nearly all actives have a fitted effect of over 50% in size. The method in brief:
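HEK293 cells seeded with NanoLuc/prosubstrate reagent, rested 5 h at 37 C, then dosed and kept at 37 C up to 40 h. Nonlytic real-time luminescence from viable cells read at 0, 8, 16, 24, 32 and 40 h.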

A short description of assay [3]: qHTS RealTime-Glo MT Cell Viability Assay in HEK293 cells - 40 hour (AID 1224874). Note: nearly all actives have a fitted effect of over 50% in size. Particulars: RealTime-Glo luminescence; max response: stronger effect = lower value. A digest of the protocol:
(§2)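 Luminescence readout at each listed time point; HEK293, 600 cells/well, RealTime-Glo MT reagent added with cells; compounds pinned (23 nL in DMSO) after 5 h at 37 C; continuous culture at 37 C.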

Assay [4] is described as follows: A CellTox Green Cytotoxicity Assay to monitor cytotoxicity in HEK293 cells - 24 hour (AID 1224875). For activity change: series mostly up to about 77 µM. Note: nearly all actives have a fitted effect of over 45% in size. The method in brief: as §1
Assay [5] is described as follows: A CellTox Green Cytotoxicity Assay to monitor cytotoxicity in HepG2 cells - 16 hour (AID 1224876). Note: nearly all actives have a fitted effect of over 45% in size. The method in brief: (§3)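 HepG2, 600 cells/well premixed w/ CellTox Green; 5 h settle, 37 C/5% CO2; pintool cpd add (DMSO); 37 C, 40 h; fluorescence read at 0, 8, 16, 24, 32, 40 h.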
The nature of assay [6]: A CellTox Green Cytotoxicity Assay to monitor cytotoxicity in HepG2 cells - 24 hour (AID 1224878). Note: nearly all actives have a fitted effect of over 45% in size. The method in brief:
as §3

Assay [7] in a line: A CellTox Green Cytotoxicity Assay to monitor cytotoxicity in HepG2 cells - 40 hour (AID 1224879). Note: nearly all actives have a fitted effect of over 40% in size. A digest of the protocol:
as §3

Assay [8] is described as follows: qHTS RealTime-Glo MT Cell Viability Assay in HEK293 cells - 0 hour (AID 1224880). For activity change, negative = cytotoxicity: top concentration of the series differs between compounds. Note: nearly all actives have a fitted effect of over 45% in size. A digest of the protocol: as §2
Assay [9] in a line: qHTS RealTime-Glo MT Cell Viability Assay in HepG2 cells - 8 hour (AID 1224873). Note: nearly all actives have a fitted effect of over 55% in size. A digest of the protocol: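 Real-time viability: cells seeded at 600 per well together with NanoLuc and cell-permeant prosubstrate, compounds added after 5 h incubation. Luminescence tracked at 0, 8, 16, 24, 32 and 40 h of exposure.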
Assay [10] in a line: qHTS RealTime-Glo MT Cell Viability Assay in HepG2 cells - 32 hour (AID 1224877). Note: nearly all actives have a fitted effect of over 55% in size. A digest of the protocol: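 HepG2 cells (600/well) were dispensed with RealTime-Glo reagents, incubated 5 h at 37 °C, then treated with compounds in DMSO for up to 40 h. Nonlytic NanoLuc luminescence reflecting viable cells was read at each stated time point.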

“And” between values parts separate entries of the source, which are not always exact repeats. Identical values can stand only once. Records with an inconclusive call do not appear. Some compounds were tested as several samples or in several runs, with calls that do not always agree. The source made the active and inactive calls. Calls come from the whole dose curve; as a rule, active = well fitted curve in the direction sought with a large enough effect in the repeat runs; inconclusive = weak or mixed curves; inactive = no such curve, though single readings can be large; an effect the other way counts as inactive or inconclusive.
% is set by controls: 0 for no effect and ±100 for the full control effect; potency is the fitted concentration of half-maximal effect.

Regarding `CCOC(=O)Cn1cccc1-c1nc(-c2ccc(OC)cc2)c(-c2ccc(OC)cc2)s1`, the Potency entry in [1], in assay [2], in assay [4], in assay [5], in assay [6] and in assay [7] was “inactive” throughout. Besides, the Potency result in assay [8] was “inactive”. In assay [3], the max response is -5.42% (inactive).

Turning to `C#C[C@]1(OC(C)=O)CC[C@H]2[C@@H]3CCC4=C/C(=N/O)CC[C@@H]4[C@H]3CC[C@@]21CC`, the Potency result in assay [1], in assay [9], in assay [4], in [5], in [10] and in assay [6] was “inactive” in each case. Further, the Potency entry in assay [7] and in [8] was “inactive” in each case. The Potency in assay [2] is 23.9 µM (active).

For the compound `C[C@@H](O)[C@H](N)C(=O)O`, the cytotoxicity increase in assay [1] is -7.08% [at 15.8 µM] (inactive); in assay [5] it was 6.33% [at 15.8 µM] (inactive); in assay [7], 7.81% [at 15.8 µM] (inactive). The viability change, negative = cytotoxic in [9] was 1.46% [at 15.8 µM] (inactive). Besides, in [3], the max response was -1.76% (inactive). Further, the activity change in assay [4] is -4.79% [at 15.8 µM, stronger effect = higher value] (inactive). Also, the activity change, negative = cytotoxic in assay [10] was -3.46% [at 15.8 µM] (inactive). For the same compound, the cytotoxicity in assay [6] is 5.91% [at 15.8 µM] (inactive). For the same compound, the activity change, negative = cytotoxicity in assay [8] was -2.75% [at 15.8 µM] (inactive).

With `Cc1cc(C(C#N)c2ccc(Cl)cc2)c(Cl)cc1NC(=O)c1cc(I)cc(I)c1O` (stereo not given), the Potency result in assay [1], in assay [2], in assay [9], in assay [4], in [5] and in [10] was “inactive” each time. The Potency entry in assay [6], in assay [7] and in assay [8] was “inactive” each time.

`O=S(=O)(O)c1ccc(N=Nc2c(O)ccc3ccccc23)cc1`: the Potency result in assay [1], in assay [2], in assay [4], in assay [5], in [6] and in assay [7] was “inactive” in each case. Also, the Potency entry in [8] was “inactive”.

`CC(C)=CCNc1ncnc2c1ncn2[C@@H]1O[C@H](CO)[C@@H](O)[C@H]1O`: the Potency result in assay [1], in assay [2], in assay [9], in [4], in [10] and in [8] was “inactive” throughout.

For the compound `CCCC(=O)OCOC(=O)C1=C(C)NC(C)=C(C(=O)OC)C1c1cccc(Cl)c1Cl` (stereo not given), the Potency entry in [1], in assay [2], in assay [4], in assay [5], in [10] and in assay [6] was “inactive” throughout. Besides, the Potency entry in [7] was “inactive”. In addition, the max response in [3] was 2.11% (inactive). Moreover, the Potency in assay [8] was 9.52 µM (active).

Regarding `O=C1NC(=O)[C@@H]2CC=CC[C@H]12`, the Potency entry in [1], in [2], in [9], in [4], in assay [5] and in assay [10] was “inactive” throughout. For the same compound, the Potency entry in [6] and in assay [8] was “inactive” each time.

As to `Fc1ccc(C(c2ccc(F)cc2)N2CCNCC2)cc1`, the Potency result in assay [1], in assay [2], in assay [9], in assay [4] and in assay [10] was “inactive” each time.

As for `CCCCC(CC)CN1CN(CC(CC)CCCC)CC(C)(N)C1` (stereo not given), the Potency in assay [1] is 10.7 µM (active); in [9] it was 19 µM (active); in [3], 9.52 µM (active); in assay [4] it was 10.7 µM (active); in assay [5], 19 µM (active); in assay [10] it was 16.9 µM (active). Also, the Potency in [6] and in [7] was 19 µM (active) each time.

On to `Clc1nnc(Cl)c2ccccc12`, for which the Potency result in assay [1], in assay [2], in assay [4], in assay [5], in [10] and in assay [6] was “inactive” throughout. Besides, the Potency entry in assay [7] and in assay [8] was “inactive” each time. Further, the max response in [3] is -4.03% (inactive).

With `C=CC(=O)Nc1cc2c(Nc3ccc(F)c(Cl)c3)ncnc2cc1OCCCN1CCOCC1`, the Potency in assay [1] is 10.7 µM (active); in assay [2] it was 10.7 µM (active); in assay [3] it was 9.52 µM (active); in assay [4], 19 µM (active); in assay [5], 21.3 µM (active); in assay [10], 9.52 µM (active). Besides, the Potency is 10.7 µM (active) in [6] and 6.01 µM (active) in assay [7].

As to `CCCC[P+](C)(CCCC)CCCC`, the Potency entry in assay [1], in assay [2], in assay [9], in assay [4], in [5] and in assay [10] was “inactive” throughout. The Potency entry in [6], in assay [7] and in assay [8] was “inactive” throughout.

For the compound `COc1ccc2c(c1)c(CC(=O)OC/C=C(\C)CC/C=C(\C)CCC=C(C)C)c(C)n2C(=O)c1ccc(Cl)cc1`, the Potency entry in assay [1], in assay [2], in assay [4], in assay [5], in [10] and in assay [6] was “inactive” each time. For the same compound, the Potency entry in assay [7] and in assay [8] was “inactive” each time. The max response in assay [3] is -0.256% (inactive).

Regarding `O=c1[nH]c2ccccc2n1CCCN1CCN(C(c2ccccc2)c2ccccc2)CC1`, the Potency entry in [1], in assay [4] and in [8] was “inactive” in each case. Besides, the Potency in assay [2] is 10.7 µM (active); in assay [3], 12 µM (active); in assay [10], 26.8 µM (active); in assay [6], 23.9 µM (active); in [7], 23.9 µM (active).

For `COc1cccc2c1C(=O)c1c(O)c3c(c(O)c1C2=O)C[C@@](O)(C(C)=O)C[C@@H]3O[C@H]1C[C@H](N)[C@H](O)[C@H](C)O1`, the Potency in [1] was 43.9 µM (active) and inactive; in [2], 6.2 µM (active) and 151 nM (active); in assay [9], 49.3 µM (active); in assay [3], 62 nM (active) and 3 nM (active); in assay [10] it was 22 µM (active). Also, the Potency entry in [5], in assay [6], in assay [7] and in assay [8] was “inactive” throughout.

For the compound `O=[N+]([O-])c1ccc(O)cc1C(F)(F)F`, the Potency result in [1], in assay [2], in assay [9], in assay [4], in [5] and in [6] was “inactive” each time. Also, the Potency entry in assay [8] was “inactive”.

In the case of `COC(=O)c1ccccc1C`, the Potency result in assay [1], in assay [9], in assay [4], in assay [5], in assay [10] and in assay [6] was “inactive” each time. Besides, the Potency entry in [7] and in assay [8] was “inactive” throughout. For the same compound, the max response in assay [3] was -4.12% (inactive).

Take `CC(=O)[C@H]1CC[C@H]2[C@@H]3CCC4=CC(=O)CC[C@]4(C)[C@H]3CC[C@]12C`: the Potency in assay [1] was 24.4 µM (active) and 34.7 µM (active); in [2], 15.4 µM (active) and 19.5 µM (active); in assay [3], 13.7 µM (active) and 17.4 µM (active); in [7] it was 54.6 µM (active) and 43.6 µM (active); in assay [8], 15.4 µM (active) and 19.5 µM (active). In addition, the Potency result in assay [5], in assay [10] and in assay [6] was “inactive” each time.

Regarding `CC1=Nc2ccccc2C1(C)C`, the Potency entry in assay [1], in assay [2], in assay [9], in assay [4], in [10] and in assay [8] was “inactive” in each case. For the same compound, the Potency was 49 µM (active) in [6] and 38.9 µM (active) in [7].

Take `[Cu+]`: the Potency result in [1], in assay [2], in assay [9], in assay [4], in [5] and in assay [6] was “inactive” throughout. In addition, the Potency entry in [7] and in assay [8] was “inactive” in each case. For the same compound, the Potency in assay [10] was 49 µM (active).

`c1cnccn1`: the Potency entry in assay [1], in assay [9], in [4], in assay [5], in [10] and in assay [6] was “inactive” throughout. In addition, the Potency result in assay [7] and in assay [8] was “inactive” each time. Further, in assay [3], the max response was 2.57% (inactive).

Source of the values: PubChem BioAssay (Tox21).
